The sample as a whole holds a higher share of hits than the screen did.
RmlC RmlD mix: RmlC and RmlD coupled enzyme inhibitors, primary screen, biochemical, 384-well, compound mixtures, retest; RmlC/RmlD coupled enzyme inhibition, 384-well mixture HTS; inhibition, % at 5.5 µM; 110,000 compounds, 0.39% hits; in the data active = inhibition above about 30%, passing the limit was not always enough
RT RNaseH block: HIV-1 RT RNase H inhibitors, primary screen, biochemical, fluorescence; 65,000 compounds, 1.9% hits; inhibition, % at 10 µM; Gag-Pol polyprotein (Human immunodeficiency virus type 1 group M subtype B (isolate …; RT-RNase H RNA/DNA duplex cleavage; in the data active = inhibition above about 50%
* hit, by the source's call; i = inactive; ? = inconclusive; · = not tested or not shown.

SMILES | RmlC RmlD mix | RT RNaseH block
CCn1c(N)c(C(=O)NCC2CCCO2)sc1=S (centres undefined) | 26 | -3
COc1ccc(-c2ccc(-c3noc(-c4ccccc4F)n3)c(OC)n2)cc1 | -25 | 54*
O=C(Nc1ccc(N2CCCCC2)cc1)c1ccccc1 | -9 | 12
C/C(=N\O)C(=O)C(CN1CCCCC1)CN1CCCCC1 | -4 | 51*
COCCN1C(=O)N[C@@H](CCc2ccccc2)[C@H](C(=O)OC)[C@H]1C | -9 | ·
N#CC1=C2SCN(c3ccc(F)cc3)CN2C(=O)CC1c1cccc(F)c1 (centres undefined) | 6 | 51*
COc1ccc(Oc2nc(Oc3ccc(OC)cc3)nc(Oc3ccc(OC)cc3)n2)cc1 | -21 | 57*
O=c1ccccn1Cc1c(F)cccc1Cl | i | ·
COc1ccc(-n2ncc3c(N4CCN(c5cccc(C)c5C)CC4)ncnc32)cc1 | · | 84*
C#Cc1ccc([C@H]2C=C(C(=O)Nc3ccccc3)O[C@@H](OCc3ccc(CO)cc3)C2)cc1 | 5 | ·
Cc1ccc(CN2CC(C(=O)O)CC2=O)cc1 (centres undefined) | 8 | ·
O=C(Nc1ccc2c(c1)OCO2)C1Cc2ccccc2CN1S(=O)(=O)c1cccs1 (centres undefined) | -8 | 44
COc1ccc(Br)cc1[C@H]1[C@H]2C=CC[C@@H](C)[C@@H]2C(=O)N1Cc1ccccc1 | -11 | ·
Oc1cccc(/C=N/c2c(-c3ccco3)nc3ccccn23)c1 | ? | -24
c1ccc(CC2CCN(c3nc(N4CCOCC4)nc(N4CCOCC4)n3)CC2)cc1 | · | -12
C[C@H]1CCC[C@]2(O[C@H](CCO)C[C@@H](O)[C@@H]2O)O1 | 5 | ·
C=CCn1c(SCC(=O)NC(=O)NC2CCCC2)nnc1C1CCCCC1 | 4 | -4
O=C(c1ccc(CNS(=O)(=O)c2ccccc2)cc1)N1CCN(c2ccccn2)CC1 | · | 63*
Cn1c(CNC(=O)Nc2ccccc2)nnc1SCc1ccccc1 | 1 | 0
CCOC(=O)c1cnn(-c2nc(C)nc3sc4c(c23)CCC4)c1N | · | -7
CCOC(=O)NC1(Nc2ccc(Cl)cn2)Oc2ccccc2O1 | 6 | 57*
CCCc1nnc(NC(=O)c2c(O)c3cccc4c3n(c2=O)CCC4)s1 | 10 | 72*
CCN(CC)CC(=O)Nc1ccc(-c2nc3cc(NC(=O)CN(CC)CC)ccc3o2)cc1 | -27 | 3
CCCCCSc1nc2c(c(=O)[nH]c(=O)n2C)n1C(C)C | 8 | 17
O=C(Nc1ccc2nc(-c3cccs3)c(-c3cccs3)nc2c1)N1CCOCC1 | -205 | 3
SMILES | RmlC RmlD mix | RT RNaseH block
CC(CCCCC(=O)Nc1ccc(C(F)(F)F)cc1)NCCc1cnc[nH]1 (centres undefined) | -8 | ·
Cc1cccn2c(=O)c(C=NCc3ccco3)c(Nc3ccc(Cl)cc3)nc12 | · | 4
O=C(Nc1ccc2oc(-c3cccc4ccccc34)nc2c1)c1ncn[nH]1 | -13 | ·
CCc1ccc(N2CSC3=C(C#N)C(c4cccs4)CC(=O)N3C2)cc1 (centres undefined) | 9 | 54*
CCN(CC)c1cccc(OC2=NS(=O)(=O)c3ccccc32)c1 | 125 | 55*
CCc1cc(=O)oc2cc(C)c(CN3CCCCC3)c(O)c12 | 10 | 3
CCCn1c(SCC(=O)Nc2ccc(OC)cc2)nnc1-c1ccncc1 | 3 | ·
Cc1nc2ccccc2n2c(-c3ccccc3)c3c(=O)n(C)c(=O)n(C)c3c12 | -17 | ·
Cc1onc(-c2c(F)cccc2Cl)c1C(=O)NCCc1ccc(S(N)(=O)=O)cc1 | -17 | 54*
COc1ccccc1NC(=O)CSc1nnc(COc2ccc(Cl)cc2)n1Cc1ccco1 | -4 | -9
CCc1ccc(C2CC(=O)N3CN(c4ccccc4)CSC3=C2C#N)cc1 (centres undefined) | -6 | 62*
COc1ccc2cc3cc(C(=O)NCc4ccco4)oc3nc2c1 | 136 | ·
CCOC(=O)c1ccccc1NC(=O)Cn1cnc2c(cnn2-c2ccccc2)c1=O | -19 | -14
CCNC(=O)c1c(N)sc2c1CCCCC2 | 68 | 57*
CCCCOc1ccc(-c2c(C#N)c(N)nc(SCC(N)=O)c2C#N)cc1 | 4 | 63*
CCN(C(=O)c1coc(=O)c(Br)c1)c1ccc2c(c1)OCO2 | 124* | 2
CCOC(=O)c1sc(NC(C)=O)c(C(=O)OCC)c1C | 7 | -3
Cc1ccc(Cn2c(=S)[nH]c3ccc(N4CCOCC4)cc3c2=O)o1 | 14 | 64*
CC1(C)Cc2nc3nc(SCC(=O)NCCc4ccccc4)n(-c4ccccc4)c(=O)c3cc2CO1 | 6 | ·
NC(=O)c1c(-c2cccs2)csc1N | 3 | 80*
